Consider 40 compounds from PubChem BioAssay (EPA / NIEHS).

Calls of active or inactive are those of the source. Rule for the calls: active = hit-call score of the fitted dose curve at least 0.9, where 1 is the maximum; inactive = score below 0.9.

The target in the assay is Myc proto-oncogene protein (Homo sapiens) (UniProt P01106). Put plainly: ATG_Myc_CIS: Attagene CIS-FACTORIAL HepG2 Assay for human Myelocytomatosis (Myc) Proto-Oncogene Transcription Factor (AID 2282990). Conditions: HepG2, Attagene cis-reporter transcription factor activity; actives raise or lower the signal. As to the method: ATG_CIS is a cell-based, multiplexed-readout assay that uses HepG2, a human liver cell line, with measurements taken at 24 hours after chemical dosing in a 24-well plate.ATG_Myc_CIS is one of 52 assay component(s) measured or calculated from the ATG_CIS assay. It is designed to make measurements of mRNA induction, a form of inducible reporter, as detected with fluorescence intensity signals by Reverse transcription polymerase chain reaction (RT-PCR) and Capillary electrophoresis technology.Data from the assay component ATG_Myc_CIS was analyzed into 1 assay endpoint. This assay endpoint, ATG_Myc_CIS, was analyzed with bidirectional fitting relative to DMSO as the negative control and baseline of activity. Using a type of inducible reporter, measures of mRNA for gain or loss-of-signal activity can be used to understand the reporter gene at the transcription factor-level as they relate to the gene MYC. Furthermore, this assay endpoint can be referred to as a primary readout, because this assay has produced multiple assay endpoints where this one serves a reporter gene function. To generalize the intended target to other relatable targets, this assay endpoint is annotated to the dna binding intended target family, where the subfamily is basic helix-loop-helix leucine zipper.
Myc proto-oncogene protein (Homo sapiens), sequence (P01106 whole entry, looked up): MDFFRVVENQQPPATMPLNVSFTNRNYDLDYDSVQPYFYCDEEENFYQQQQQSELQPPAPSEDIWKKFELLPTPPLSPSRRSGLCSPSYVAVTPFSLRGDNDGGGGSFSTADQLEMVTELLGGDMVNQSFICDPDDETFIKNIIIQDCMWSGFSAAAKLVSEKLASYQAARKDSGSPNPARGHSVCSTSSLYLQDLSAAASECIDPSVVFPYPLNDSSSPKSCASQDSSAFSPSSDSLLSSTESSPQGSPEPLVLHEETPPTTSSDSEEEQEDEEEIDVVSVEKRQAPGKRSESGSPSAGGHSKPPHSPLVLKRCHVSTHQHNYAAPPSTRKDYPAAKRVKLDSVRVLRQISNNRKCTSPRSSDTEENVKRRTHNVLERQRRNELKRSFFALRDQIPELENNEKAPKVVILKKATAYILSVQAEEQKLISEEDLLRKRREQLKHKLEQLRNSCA
Human liver HepG2 cells are transiently transfected with multiple reporter transcription units (MRTUs) in 6-well plates using FuGene 6 reagent (Roche; 3 ml FuGene/1 mg DNA). The MRTU constructs are regulated by a cis-regulating element (promoter). […] A major difference between the CIS and TRANS system is that in CIS activities of endogenous TFs are measured, whereas the TRANS assay evaluates changes in activities of exogenous, chimeric NR-Gal4 proteins. […] At the end of 24 hour incubation, total RNA was isolated using TriZol reagent (Invitrogen). The isolated RNA is then reverse-transcribed using oligo(dT) primer and Mo-MLV reverse transcriptase (Invitrogen) with DNAse I (Ambion) treatment for 30 min. The one-tenth of the produced cDNA was amplified by PCR using Taq DNA polymerase (Invitrogen) and two reporter sequence-specific primers. The PCR products were fluorescently labeled by primer extension with 6-arboxyfluorescein (6-FAM) 5'-labeled reporter sequence-specific primer (2 min at 95 C, 20 s at 68 C and 10 min at 72 C) and these products were digested with 5U of HpaI (New England Biolabs) for 2h at 37 C. The fragments were purified using Qiaquick PCR columns (Qiagen), analyzed on an ABI 3130xL genetic analyzer (Applied Biosystems) with peak positions identified by using a set of X-rhodamine (ROX)-labeled MapMarker1000 molecular weight standards (BioVentures). The raw capillary electrophoresis data was processed using Attagraph software (Attagene).
Turning to `Cc1ccc(N=CN(C)C=Nc2ccc(C)cc2C)c(C)c1`, the result was inactive. Take `CCNC(=O)NC(=O)C(C#N)=NOC`: the result was inactive. As for `CC(C)Oc1cccc(NC(=O)c2ccccc2C(F)(F)F)c1`, the result was inactive.

Take `Nc1cnn(-c2ccccc2)c(=O)c1Cl`: the result was inactive. Next, `O=C1C2CC=CCC2C(=O)N1SC(Cl)(Cl)Cl` (stereo not given): “inactive”; `CC(C)Nc1nc(Cl)nc(NC(C)C)n1`: “inactive”; `COc1cc(OC)nc(NC(=O)NS(=O)(=O)c2ncccc2OCC(F)(F)F)n1`: “inactive”. To `Cc1c(COC(=O)[C@@H]2[C@H](/C=C(\Cl)C(F)(F)F)C2(C)C)cccc1-c1ccccc1` belongs “inactive”. For the compound `O=C(O)c1c(Cl)ccc2cc(Cl)cnc12`, the call was inactive. Turning to `CC(C)N1C(=O)N(c2ccccc2)CSC1=NC(C)(C)C`, the result was inactive. Take `Cn1c(-c2ccccc2)cc(-c2ccccc2)[n+]1C`: the compound was called inactive.

In the case of `O=c1n(Cl)c(=O)n(Cl)c(=O)n1Cl`, the compound was classed as inactive. On to `COCC(C)N(C(=O)CCl)c1c(C)csc1C` (stereo not given), for which the outcome was inactive. Turning to `CN=C=S`, the compound was called inactive. `COC(=O)NS(=O)(=O)c1ccc(N)cc1`: the compound was classed as inactive. In the case of `COc1ccc(-c2ccccc2)cc1NNC(=O)OC(C)C`, the compound was called inactive. In the case of `CC(C)C1(C)N=C(c2ncccc2C(=O)O)NC1=O` (stereo not given), the result was inactive. Take `CNC(=O)Oc1cccc2ccccc12`: the compound was called inactive. With `OC(c1ccc(Cl)cc1)(c1ccc(Cl)cc1)C(Cl)(Cl)Cl`, the outcome was inactive.

With `Cc1nc(N(C)C)nc(OC(=O)N(C)C)c1C`, the outcome was inactive.

In the case of `CC(C)N1C(=O)c2ccccc2NS1(=O)=O`, the outcome was inactive. As for `CCC(C)n1c(=O)[nH]c(C)c(Br)c1=O` (stereo not given), the call was inactive. `N#Cc1c(Cl)cccc1Cl`: the compound was called inactive. To `COCC(=O)N(c1c(C)cccc1C)C(C)C(=O)OC` (stereo not given) belongs “inactive”. As to `CCNP(=S)(OC)O/C(C)=C/C(=O)OC(C)C` (stereo not given), the compound was classed as inactive.

As for `CS(=O)(=O)c1ccc(C(=O)C2C(=O)CCCC2=O)c([N+](=O)[O-])c1`, the call was inactive. Consider `Nc1c(Cl)c(Cl)nc(C(=O)O)c1Cl`, for which the outcome was inactive. As for `CC(C)=CC1C(C(=O)OCc2coc(Cc3ccccc3)c2)C1(C)C` (stereo not given), the result was inactive.

For `CO/N=C(/C1=NOCCO1)c1ccccc1Oc1ncnc(Oc2ccccc2Cl)c1F`, the result was inactive.

In the case of `C=CCOC(=O)C(C)(C)OC(=O)c1cc(-n2c(=O)cc(C(F)(F)F)n(C)c2=O)ccc1Cl`, the call was inactive.

In the case of `COP(=S)(OC)Oc1ccc([N+](=O)[O-])c(C)c1`, the compound was called inactive.

Consider `CCOP(=S)(OCC)Oc1nc(Cl)n(C(C)C)n1`, for which the result was inactive. To `CCN(CC)c1nc(C)cc(OP(=S)(OC)OC)n1` belongs “inactive”; to `CS(=O)(=O)c1cc(C(F)(F)F)ccc1C(=O)c1cnoc1C1CC1`, “inactive”. Next, `CCCN(CC)CC1COC2(CCC(C(C)(C)C)CC2)O1` (stereo not given): “inactive”. Regarding `COC(=O)NC(=S)Nc1ccccc1NC(=S)NC(=O)OC`, the compound was classed as inactive. To `C=C(C)CN(CC)c1c([N+](=O)[O-])cc(C(F)(F)F)cc1[N+](=O)[O-]` belongs “inactive”; to `CCCCOCN(C(=O)CCl)c1c(CC)cccc1CC`, “inactive”.

Consider `COP(=O)(OC)O/C(C)=C/C(=O)N(C)C`, for which the outcome was inactive. Turning to `CSC(=O)c1c(C(F)F)nc(C(F)(F)F)c(C(=O)SC)c1CC(C)C`, the compound was classed as inactive.
